From PubChem BioAssay
DT40 TDP1 no CPT: qHTS for Inhibitors of human tyrosyl-DNA phosphodiesterase 1 (TDP1): qHTS in cells in absence of CPT; DT40 Tdp1-/- hTDP1 cells, no CPT, ATP luminescence, 48 h; Potency, µM (top dose mostly 46.2 µM), without a hit: at the top dose activity change, negative = growth inhibition, most hits filed as inhibitors; 420,000 compounds, 15% hits; note: % is set by controls: 0 for no effect and ±100 for the full control effect; nearly all actives have a fitted effect of over 55% in size
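No-CPT arm: Tdp1-/-;hTDP1 DT40 cells (400/well) plus compounds, incubated ≥48 hr at 37 °C. Readout CellTiter-Glo luminescence.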
TGFb SMAD3 inh: inhibitors of TGF-b signaling | 410,000 compounds, 1.2% hits | Potency, µM (highest dose often 46.1 µM), without a hit: at the top dose activity, negative = inhibition, actives largely listed as inhibitors | HepG2 CAGA-GFP TGF-b/SMAD3 reporter, GFP fluorescence, 18 h; TGF-beta stimulated, 500 pg/mL final | AID 588855; note: % is set by controls: 0 for no effect and ±100 for the full control effect; nearly all actives have a fitted effect of over 65% in size
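Smad-responsive CAGA-GFP expression was quantified in HEPG2 cells exposed to compounds and 500 pg/mL final TGF-beta for 18 h at 37 degrees C; unstimulated wells defined full inhibition.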
ATXN2 expr inh: ATXN2 expression inhibition; Potency, µM (top dose mostly 57 µM), without a hit: at the highest dose activity change, negative = inhibition, hits mostly inhibitors; 360,000 compounds, 0.72% hits; HEK-293 ATXN2-luciferase reporter, luminescence, 24 h; note: % is set by controls: 0 for no effect and ±100 for the full control effect; nearly all actives have a fitted effect of over 55% in size
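qHTS (up to 57 uM final) was run with 24 h compound exposure of reporter cells at 37 °C. Each well was multiplexed: SteadyGlo luminescence measured ATXN2-luciferase expression after a fluorogenic Gly-Phe-AFC viability readout (25 uM final).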
TDP1 cell CPT: DT40-hTDP1 cell growth loss with CPT | chicken DT40 Tdp1-/-;hTDP1 cells + 20 nM CPT, ATP luminescence, 48 h | Potency, µM (highest dose often 46.2 µM), for inactives: at the top dose activity change, negative = growth inhibition, hits mostly inhibitors | 420,000 compounds, 12% hits; note: % is set by controls: 0 for no effect and ±100 for the full control effect; nearly all actives have a fitted effect of over 55% in size
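Chicken DT40 Tdp1-/- cells complemented with human TDP1, 400 cells/well, exposed to compounds plus 20 nM camptothecin for at least 48 h at 37 C; viability read as ATP content by CellTiter-Glo luminescence.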
ATXN viability: viability counter-screen for ATXN expression inhibitors. S2 cells (HEK-293 line with an ATXN2-luciferase reporter) viability, CellTiter-Fluor protease fluorescence, 24 h. Potency, µM (titrated, usually from 56.7 µM), hits mostly cytotoxic. 400,000 compounds, 0.49% hits; note: nearly all actives have a fitted effect of over 40% in size
HepG2 tox: HepG2 cytotoxicity, counter-screen for TGF-b inhibitors; 410,000 compounds, 0.76% hits; Potency, µM (titrated, usually from 46.1 µM), for inactives: top-dose activity change, negative = cytotoxicity, usual class: cytotoxic; HepG2 CAGA-GFP viability, ATP luminescence, 18 h
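HepG2 CAGA-GFP cells (1000/well, DMEM with 1% FBS) received compound, then TGF-beta at 500 pg/mL final, and were incubated 18 hours at 37 degrees C. Viability was read by CellTiter-Glo luminescence. Media-only wells were set as complete cell-killing and DMSO as no toxicity.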
Active calls of the source: *; i = inactive; ? = inconclusive; · = no result shown; ! = a repeat was not active. Hits are enriched below; roughly 17% of the tested compounds scored in any of these assays. Calls come from the whole dose curve; as a rule, active = well fitted curve in the direction sought with a large enough effect; inconclusive = small, poorly fitted or top-dose-only effect, or another doubt; inactive = no such curve, though single readings can be large; an effect the other way counts as inactive or inconclusive. Potency is the fitted concentration of half-maximal effect.

SMILES	DT40 TDP1 no CPT	TGFb SMAD3 inh	ATXN2 expr inh	TDP1 cell CPT	ATXN viability	HepG2 tox
N#Cc1c(O)c2c(-c3ccc(-c4ccccc4O)cc3)csc2[nH]c1=O	·	·	-9%	·	·	·
CCCNC(=O)Nc1cc(OCC)c(N2CCOCC2)cc1OCC	18µM*	-1%	-36%	?	i	-19%
CCn1cc(C(=O)N2CCN(c3cccc(C)c3C)CC2)c2cc(OC)c(OC)cc2c1=O	21µM*	10µM*	?	21µM*	?	-10%
Cn1c(=O)c2c(nc(CN3CCN(c4ccccc4F)CC3)n2CCCc2ccccc2)n(C)c1=O	21µM*	?	-23%	16µM*	i	-4%
COc1ccc(NC(=O)CN2C(=O)CCn3nc(-c4cccn4C)cc32)cc1	8%	15%	3%	2%	i	3%
COc1cc2sc3cc(NCc4ccc5c(c4)OCO5)ccc3c(=O)c2cc1OC	16µM*	-28%	10%	?	i	-1%
CS(=O)(=O)c1ccccc1-c1nnc(NC(=O)c2ccc3ncsc3c2)o1	?	5%	6%	?	i	8%
O=C1c2ccccc2C(=O)C12OC2c1ccc(Cl)cc1Cl (centres undefined)	9.2µM*	?	?	5.2µM*	?	20µM*
O=C(Oc1ccc(-c2nnco2)cc1)N(c1ccccc1)c1ccccc1	?	-10%	2%	?	i	-54%
O=C(c1ccccc1)N1CCN(c2ccc([N+](=O)[O-])cc2-n2cccc2)CC1	?	?	·	?	i	-27%
CC(C)CCNC(=O)c1cccc(Nc2nc3ccccc3n3nnnc23)c1	18µM*	?	·	21µM*	·	-67%
CN(C)C(CNC(=O)c1cc(S(=O)(=O)N(C)Cc2ccccc2)ccc1Cl)c1ccco1 (centres undefined)	12µM*	-15%	-11%	12µM*	i	-14%
Cc1ccc(CN(C)C(=O)c2cccc(S(=O)(=O)N3CCc4ccccc43)c2)cc1	21µM*	-20%	?	?	i	-10%
Cc1ccc(C)c(Nc2nn3c(=O)c4ccc(C(=O)NCc5cccs5)cc4nc3s2)c1	15µM*	5µM*	·	?	·	6.3µM*
COc1ccccc1NC(C)C(=O)c1c(C)[nH]c2ccccc12 (centres undefined)	?	-21%	·	-30%	·	-10%
c1ccc(CSc2ncnc3c2oc2ccccc23)cc1	?	28%	4%	?	i	-19%
CC(=O)n1cc([C@@H]2C=C(C(=O)N3CCN(Cc4ccccc4)CC3)O[C@H](OCc3ccc(CO)cc3)C2)c2ccccc21	8.2µM*	?	?	8.2µM*	?	-8%
Cc1cc(C(=O)CSc2nc(N)cc(=O)[nH]2)c(C)n1-c1ccc(OC(F)F)cc1	1.8µM*	-18%	-16%	2.6µM*	i	-10%
Cc1cc(C(=O)Nc2ccc(Nc3ccccc3)cc2)ccc1[N+](=O)[O-]	4.6µM*	28%	2%	3.3µM*	i	1%
CCOc1ccccc1CNCCNC(=O)c1nonc1N	26µM*!	-13%	-6%	?	i	0%
CCOC(=O)N1CCC(N2Cc3cccc(C(=O)Nc4ccc(N(CC)CC)cc4C)c3C2=O)CC1	16µM*	1%	-1%	?	i	2%
COc1ccc(Nc2cc(C(=O)NCCCN3CCOCC3)c3ccccc3n2)c(OC)c1	-25%	0%	2%	-4%	?	-2%
Nc1c(Cl)cc(-c2csc(NCCc3nc4cc(Cl)c(Cl)cc4n3CCCO)n2)cc1Cl	?	-13%	-20%	?	?	-1%
CCN(CC)S(=O)(=O)c1cccc(NC(=O)C2SC(=Nc3ccc(C)cc3C)C(C(=O)NCC3CCCO3)=C2N)c1 (centres undefined)	23µM*	?	-15%	?	i	-4%
O=C(COC(=O)/C=C/c1ccc(F)cc1)NC1CCCCCC1	8%	11%	-1%	12%	i	-6%
SMILES	DT40 TDP1 no CPT	TGFb SMAD3 inh	ATXN2 expr inh	TDP1 cell CPT	ATXN viability	HepG2 tox
COCC(=O)N1CCCC(C(=O)c2ccc(Oc3ccccc3)cc2)C1 (centres undefined)	8.2µM*	?	-20%	?	?	5%
S=C(NC1CCCC1)N1CCN(c2cccc(Cl)c2)CC1	?	?	-35%	?	i	-27%
CCCCCCCCCCC[C@@H](C[C@@H]1OC(=O)[C@H]1CCCCCC)OC(=O)[C@H](CC(C)C)NC=O	18µM*	6%	2%	?	?	-11%
c1ccc(Nc2nc(N3CCNCC3)nc(N3CCOCC3)n2)cc1	?	-6%	-12%	?	i	-33%
O=C(CCN1CCOCC1)NNC(=O)Nc1cccc(Cl)c1	5%	0%	-3%	-18%	i	4%
CCOC(=O)C1CCN(c2ncnc3c2nnn3C)CC1	-14%	39%	·	-9%	·	-9%
O=C(NCc1ccc(Cl)c(Cl)c1)c1cc(C2CCCCN2C(=O)C2CCCCC2)on1 (centres undefined)	18µM*	-29%	-38%	16µM*	?	-6%
C[C@@H]1CN([C@H](C)CO)C(=O)c2cccc(NC(=O)c3ccncc3)c2O[C@@H]1CN(C)Cc1ccc(C(=O)O)cc1	0%	-3%	-5%	5%	i	-2%
O=C(CSCc1ccccc1)Nc1ccc2c(c1)OCO2	-15%	0%	72%	-23%	i	-17%
CCCN(C(=O)Nc1cn(CC(C)C)c(=O)c2ccccc12)c1ccc(F)cc1	18µM*	-9%	1%	7.3µM*	i	-19%
O=C(N/N=C/c1ccccc1O)C1CC(=O)N(c2ccc(F)cc2)C1 (centres undefined)	5.8µM*	?	?	3.3µM*	i	-3%
O=C(CCNC(=O)Cn1cnc2ccccc2c1=O)NCCC1=CCCCC1	-4%	-5%	2%	?	i	-43%
COc1ccc(CCNC(=O)C(C)n2nc(C)c3sc4ccccc4c3c2=O)c(OC)c1 (centres undefined)	16µM*	·	·	21µM*	·	0%
COc1ccccc1NC(=O)c1c(NCc2ccc(OC)c(OC)c2OC)sc2c1CCC2	23µM*	3%	-5%	?	i	-23%
